# High-throughput results: PubChem BioAssay, National Center for Advancing Translational Sciences (NCATS)
# Most compounds without a hit are left out; they make up all but 6.1% or so of the library.
# ATXN2 expr inh: ATXN2 expression inhibition; HEK-293 ATXN2-luciferase reporter, luminescence, 24 h; Potency, µM (series often up to 57 µM), for inactives: at the highest dose activity change, negative = inhibition, usual class: inhibitors; actives 0.72% (n = 360,000); AID 1745845; also: % is scaled to controls: 0 for no effect and ±100 for the full control effect; nearly all actives have a fitted effect of over 55% in size
#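 ATXN2-luciferase reporter cells (luciferase flanked by upstream and downstream ATXN2 gene portions) were treated 24 h at 37 °C with compounds at up to 57 uM. SteadyGlo luminescence gave expression; GF-AFC fluorescence gave viability.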
# TGFb inhibitor: TGF-b pathway inhibition; HepG2 CAGA-GFP TGF-b/SMAD3 reporter, GFP fluorescence, 18 h; TGF-beta stimulated, 500 pg/mL final; Potency, µM (titrated, usually from 46.1 µM), for the others: top-dose activity, negative = inhibition, usual class: inhibitors; actives 1.2% (n = 410,000); AID 588855; also: % is scaled to controls: 0 for no effect and ±100 for the full control effect; nearly all actives have a fitted effect of over 65% in size
#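 Read-out: total well GFP (ex488/em500-530) summed from mean per-cell fluorescence. Cells: HEPG2 CAGA-GFP, 1% FBS DMEM, 18 h at 37 degrees C with 500 pg/mL final TGF-beta. Unstimulated wells served as the full-inhibition control; stimulated DMSO wells = 0%.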
# Gal4-VP16 FLuc: counter-screen for ROR gamma inhibitors: Gal4-VP16 reporter; AID 2546; Potency, µM (titrated, usually from 53.6 µM), for the others: at the highest dose activity, negative = inhibition, usual class: inhibitors; actives 3.5% (n = 310,000); Drosophila S2 Gal4-VP16 UAS-luciferase, luminescence, 20 h;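 also: Gal4-VP16 expression switched on by copper sulfate through the metallothionein promoter; % is scaled to controls: 0 for no effect and ±100 for the full control effect; nearly all actives have a fitted effect of over 50% in size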
# ATXN viability: viability counter-screen for ATXN expression inhibitors; Potency, µM (titrated, usually from 56.7 µM), actives largely listed as cytotoxic; AID 651635; actives 0.49% (n = 400,000); S2 cells (HEK-293 line with an ATXN2-luciferase reporter) viability, CellTiter-Fluor protease fluorescence, 24 h; also: nearly all actives have a fitted effect of over 40% in size
# RORgamma inh: ROR gamma (mouse) transcription inhibition. Potency, µM (highest dose often 53.6 µM), for inactives: at the highest dose activity change, negative = inhibition, hits mostly inhibitors. Drosophila S2 Gal4-RORgamma UAS-luciferase reporter, 20 h. AID 2551. actives 5.4% (n = 310,000); also: % is scaled to controls: 0 for no effect and ±100 for the full control effect; nearly all actives have a fitted effect of over 60% in size
# Target sequence (P51450 whole entry, looked up, the tested form may be a part): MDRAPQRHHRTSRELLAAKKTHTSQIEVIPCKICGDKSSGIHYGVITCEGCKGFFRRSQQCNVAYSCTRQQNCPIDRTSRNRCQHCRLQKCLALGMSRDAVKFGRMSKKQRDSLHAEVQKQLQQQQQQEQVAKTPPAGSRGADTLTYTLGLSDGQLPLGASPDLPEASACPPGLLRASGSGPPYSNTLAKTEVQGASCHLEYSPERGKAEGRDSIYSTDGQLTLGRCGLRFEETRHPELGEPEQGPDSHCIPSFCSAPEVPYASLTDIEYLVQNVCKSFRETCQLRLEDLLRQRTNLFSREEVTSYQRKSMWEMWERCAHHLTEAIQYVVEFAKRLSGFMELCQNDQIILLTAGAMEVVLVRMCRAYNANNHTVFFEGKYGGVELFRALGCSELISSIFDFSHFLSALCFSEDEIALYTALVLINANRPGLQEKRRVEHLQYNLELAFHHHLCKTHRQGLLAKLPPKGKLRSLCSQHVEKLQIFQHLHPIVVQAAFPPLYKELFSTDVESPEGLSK
#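 Stably transfected Drosophila Schneider cells are the test system, with ROR gamma fused to Gal4 and luciferase under UAS control; luminescence is read after 20 hr of 700 uM copper sulfate induction at ambient temperature.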
# HepG2 viability: kills HepG2 cells in TGF-b inhibitor counter-screen; actives 0.76% (n = 410,000); HepG2 CAGA-GFP viability, ATP luminescence, 18 h; Potency, µM (top dose mostly 46.1 µM), for the others: at the highest dose activity change, negative = cytotoxicity, hits mostly cytotoxic; AID 588856
#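 HepG2 CAGA-GFP cells (1000/well, DMEM with 1% FBS) received compound, then TGF-beta at 500 pg/mL final, and were incubated 18 hours at 37 degrees C. Viability was read by CellTiter-Glo luminescence. Media-only wells were set as complete cell-killing and DMSO as no toxicity.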
# Numbers without * were called inactive; i = inactive; u = inconclusive; x = no result shown; [ ] = dose if it differs, or a comment. Calls follow the shape of the dose curve; as a rule, active = well fitted curve in the direction sought with a large enough effect; inconclusive = small, poorly fitted or top-dose-only effect, or another doubt; inactive = no such curve, though single readings can be large; an effect the other way counts as inactive or inconclusive. Potency is read from the fitted curve at half-maximal effect.
SMILES,ATXN2 expr inh,TGFb inhibitor,Gal4-VP16 FLuc,ATXN viability,RORgamma inh,HepG2 viability
Cc1nnc(NC(=O)c2c(-c3ccccc3Cl)noc2C)s1,15.0%[11.3 µM],10.2%,-12.4%,i,u,13.7%
O=C(Nc1ccc(C(F)(F)F)cc1)C1CCN(S(=O)(=O)c2ccc(N3CCCC3=O)cc2)CC1,x,u,3.55µM*,i,-6.6%,-0.3%
CC(=O)Nc1ccc(Nc2cc(-c3ccccc3)nc3ncnn23)cc1,-7.3%,-1.1%,1.5%,i,-15.0%,0.2%
Cc1cc(C)n(-c2nncc(-c3ccccc3)n2)n1,28.9%,9.3%,u,i,u,-10.7%
Cc1ccc(C(=O)CC(=O)c2ccccc2)cc1,x,-2.0%,u,i,11.2µM*,-8.5%
Cc1cc(-c2ccccc2)c2ccc(NC(=O)C(C)(C)C)nc2n1,x,-8.9%,u,u,11.2µM*,-4.3%
CNC(=O)C1CCN(S(=O)(=O)c2c(C)noc2/C=C/c2ccccc2F)CC1,-30.2%,-23.0%,-0.4%,i,-25.2%,-24.4%
CCn1c(COc2ccccc2)nnc1SCC(=O)CC(=O)Nc1ccccc1OC,-6.6%,0.6%,22.4µM*,u,u,3.3%
O=C(c1ccc([N+](=O)[O-])cc1)N1CCN(Cc2ccccc2)CC1,2.7%,-3.1%,-13.6%,i,107.4%,10.1%
CCOC(=O)C(CC)Sc1c(CC)cnc2c1c(=O)n(C)c(=O)n2C (stereo not given),3.6%,-1.5%,x,u,x,0.8%
Cc1ccc(N2C(=S)N=C(Nc3ccccc3C)C23CCOC(C)(C)C3)cc1 (stereo not given),-1.1%,u,12.6µM*,i,4.47µM*,-40.9%
COc1ccc(S(=O)(=O)n2nc(-c3ccco3)nc2NCc2ccc(N(C)C)cc2)cc1,11.8%,-17.3%,x,i,x,-31.5%
COc1ccc(CCNS(=O)(=O)c2ccc(N3CCCCS3(=O)=O)cc2)cc1,-21.4%,u,x,i,x,-12.2%
Cc1ccc(C(=O)Nc2nc(=O)n(C)s2)cc1,9.1%,u,11.2µM*,i,8.91µM*,3.1%
Cc1ccc(-c2cnc(C3CC3)o2)cc1S(=O)(=O)Nc1cccc(C#N)c1,u,9.8%,x,u,x,-43.1%
Oc1ccccc1-c1cc(-c2cccc(F)c2)n[nH]1,161.2%,-23.1%,u,i,u,-57.1%
COc1cccc(N2C(=O)/C(=C\c3cccs3)NC2=S)c1,x,15.5%,u,u,10µM*,3.4%
COc1ccc(-n2nc3c(N4CCC(C(=O)NCCc5ccccc5C)CC4)nnc(C)c3c2C)cc1,u,-19.9%,-12.0%,u,1.0%,-31.2%
C=C1C(=O)[C@]23C[C@H]1CC[C@H]2[C@]1(C)[C@@H](O)CC[C@@](C)(C(=O)O)[C@H]1C[C@@H]3O,u,8.91µM*,x,x,x,-89.1%
COc1ccc(-c2nc3cc(NC(=S)NC(=O)Cc4ccccc4)ccc3o2)cc1,29.2%,-22.9%,2.51µM*,u,4.47µM*,1.9%
COCCCNC(=S)N1CCN(C(c2ccccc2)c2ccccc2)CC1,2.4%,3.9%,u,i,15.8µM*,0.7%
O=C(NCCc1ccccn1)C1CC12CCN(C(=O)c1ccccc1Cl)CC2 (stereo not given),x,x,x,i,x,x
CCOC(=O)c1cnc2c(OC)cccc2c1Nc1ccc2c(c1)OCCO2,u,-17.3%,17.8µM*,u,15.8µM*,-15.4%
c1ccc(-c2ccncc2)nc1,1.8%,1.2%,x,i,x,11.6%
Cc1scc(C(=O)NNC(=S)NCC2CCCO2)c1-c1ccccc1 (stereo not given),-1.4%,-1.9%,-7.2%,i,7.94µM*,-3.5%
SMILES,ATXN2 expr inh,TGFb inhibitor,Gal4-VP16 FLuc,ATXN viability,RORgamma inh,HepG2 viability
Cc1ccc(S(=O)(=O)N[C@@H](CCc2ccccc2)CC(=O)C(C)(C)C)cc1,x,x,10.6%[10 µM],x,-5.9%[10 µM],x
Cc1cccc(NC(=S)NCCc2ccccc2)n1,-4.8%,-21.3%,3.16µM*,i,0.562µM*,-3.5%
CC1CC1C(=O)N1CCN(S(=O)(=O)c2cc(C(F)(F)F)cc(C(F)(F)F)c2)CC1 (stereo not given),u,14.1µM*,x,i,x,-45.9%
CCCCOc1ccccc1C1CC(=O)Nc2ccc3ccccc3c21 (stereo not given),x,u,x,x,x,11.2µM*
CCc1c(C)sc(NC(=S)Nc2cccnc2)c1C(=O)OC,-16.9%,7.7%,6.31µM*,u,3.55µM*,-14.7%
O=C(Cc1ccc(F)cc1)NC1CC(=O)N(c2ccccc2)C1 (stereo not given),x,-4.5%,x,x,x,-5.8%
S=c1[nH]nc(CN2CCCCC2)n1-c1ccc(Cl)cc1,x,5.1%,u,i,7.08µM*,3.6%
COc1ccc(OC)c(NC(=O)N2CCC(CN3CCCCC3)CC2)c1,-1.4%,-10.4%,x,i,x,-11.6%
CCOc1ccc(NC2=CC(=O)C(=O)c3ccccc32)cc1,-27.1%,4.47µM*,x,u,x,-103.1%
S=c1[nH]nc(-c2cccc(Cl)c2)n1/N=C/c1ccc(-c2ccccc2Br)o1,x,u,-8.9%,u,0.794µM*,-45.4%
CCn1c(-c2ccccc2)c(C(=O)CCl)c2ccccc21,x,3.2%,u,3.98µM*,11.2µM*,8.7%
CNC(=S)/N=C(/Nc1ccccc1)c1ccccc1,-2.2%,1.4%,u,i,u,2.8%
CCOc1cccc(-c2c(C(=O)N/N=C/c3ccco3)nnn2-c2nonc2N)c1,-1.2%,5.2%,25.1µM*,i,11.2µM*,2.9%
CC(NC(=S)Nc1cccc(F)c1)C(c1cccs1)N1CCOCC1 (stereo not given),-14.0%,4.8%,u,u,8.91µM*,-8.6%
COc1ccc(C[C@H]2CN3C(=NC[C@@H]3Cc3ccc(O)cc3)N2C[C@H](C)NC(=O)c2ccc(C)c(Br)c2)cc1,u,22.4µM*,3.4%,22.4µM*,7.7%,17.8µM*
O=C(Nc1ccccc1C(=O)N/N=C/c1ccncc1)c1ccccc1,33.7%,4.4%,u,i,8.91µM*,5.01µM*
